Assay outcomes deposited in PubChem by Sanford-Burnham Center for Chemical Genomics.
This is a sample that favours compounds with a hit; in the whole collection about 2.6% have one here.
MLLE-PAM2 inh – inhibitors of microRNA-mediated deadenylation, human PABP1 MLLE binding. GST-MLLE / FITC-PAM2 fluorescence polarization. inhibition, % at 20 µM. P11940. 360,000 tested, 0.36% active. AID 588489; in the data active = inhibition above about 35%, passing the limit was not always enough
Target sequence (P11940 whole entry, looked up): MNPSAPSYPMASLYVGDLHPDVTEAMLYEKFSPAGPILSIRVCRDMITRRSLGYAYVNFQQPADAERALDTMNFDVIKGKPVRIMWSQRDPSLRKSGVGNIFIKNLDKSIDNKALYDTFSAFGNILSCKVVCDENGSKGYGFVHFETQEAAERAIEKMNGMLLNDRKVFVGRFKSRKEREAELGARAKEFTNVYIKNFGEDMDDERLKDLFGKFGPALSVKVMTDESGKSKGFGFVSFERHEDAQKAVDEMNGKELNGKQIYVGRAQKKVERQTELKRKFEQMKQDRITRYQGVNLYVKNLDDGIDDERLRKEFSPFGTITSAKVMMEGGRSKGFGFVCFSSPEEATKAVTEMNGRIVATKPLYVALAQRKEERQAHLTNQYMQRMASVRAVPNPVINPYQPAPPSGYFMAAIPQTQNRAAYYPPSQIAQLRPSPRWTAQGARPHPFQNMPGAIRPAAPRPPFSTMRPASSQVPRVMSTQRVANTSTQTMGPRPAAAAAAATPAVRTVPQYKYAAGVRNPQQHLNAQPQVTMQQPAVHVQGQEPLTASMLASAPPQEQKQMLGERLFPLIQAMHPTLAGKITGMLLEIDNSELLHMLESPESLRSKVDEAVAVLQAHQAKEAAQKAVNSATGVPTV
PHOSPHO1 inh – inhibitors of human PHOSPHO1 phosphatase. recombinant PHOSPHO1, absorbance phosphatase assay. Q8TCT1. 290,000 tested, 1.1% active. inhibition, % at 13.3 µM; in the data active = inhibition above about 60%
eIF4H FP inh – inhibitors of RNA binding by human eIF4H. Q15056. eIF4H fluorescence polarization binding assay. inhibition, % at 35 µM. 290,000 tested, 0.94% active. AID 2012;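 note: calls also rest on retests at 20 µM and on dose response follow-up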
CRFBP-R2 block – blocks CRF-induced signaling of the CRF-BP/CRF-R2 complex; HEK293 CRF-R2/CRF-BP, CRF-induced calcium fluorescence; inhibition, % at 11.8 µM; 350,000 tested, 0.59% active; AID 588475;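 active = inhibition of the ligand-induced calcium signal above about 50% at the single tested concentration, limit read from the data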
PABP FP inh – blocks human PABP binding to poly(A) RNA; 290,000 tested, 1% active; fluorescence polarization; P11940; inhibition, % at 35 µM; AID 2014;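 note: calls also rest on retests at 20 µM and on dose response follow-up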
Of the large screens only hits and unclear results are named; the others gave an inactive call. Unless noted, the rule behind the calls is not given here.

COC(=O)c1ccc(OCC(O)CN2C(=O)c3ccccc3S2(=O)=O)cc1 (centres undefined)	CRFBP-R2 block 58.2
Cc1ccc(-n2nc3c(c2NC(=O)c2ccc(Br)o2)CSC3)c(C)c1	none
Cc1ccc(NC(=S)N/N=C2\CC3CC=CC23)c(C)c1 (centres undefined)	PHOSPHO1 inh 65
c1ccc(C2CC(c3cccs3)Nc3nnnn32)cc1 (centres undefined)	none
CCOC(=O)CN1NC2(CCC(C)CC2)NC1=S (centres undefined)	PHOSPHO1 inh 95.3
O=C(c1cccc(NS(=O)(=O)c2ccc(F)c(F)c2)c1)N1CCN(C(c2ccccc2)c2ccccc2)CC1	CRFBP-R2 block 62
CCCCC(=O)c1ccc(O)cc1	none
CCC(=O)Nc1nc2ccc3sc(C)nc3c2s1	PHOSPHO1 inh 64
CCSc1nnc(NC(=O)C2Cc3ccccc3CN2C(=O)c2ccco2)s1 (centres undefined)	PHOSPHO1 inh 61
COc1cc2c(cc1OC)[C@@H](NC(=O)CCC1CCCCC1)[C@H](O)C2	none (no result: PHOSPHO1 inh, eIF4H FP inh, PABP FP inh)
Cc1cc(=O)n2[nH]c(-c3ccc(F)cc3)cc2n1	none
CC(C)(C(=O)N1CCC1(C)C(=O)NC1Cc2ccccc2C1)c1ccccc1 (centres undefined)	none (no result: PHOSPHO1 inh, eIF4H FP inh, CRFBP-R2 block, PABP FP inh)
CCOC(=O)C1(C)CCCN(C(=O)c2ccccc2F)C1 (centres undefined)	none (no result: PHOSPHO1 inh, eIF4H FP inh, CRFBP-R2 block, PABP FP inh)
Cc1cccc(N2CCN(S(=O)(=O)c3ccc(Cl)nc3)CC2C)c1 (centres undefined)	CRFBP-R2 block 76 (no result: PHOSPHO1 inh, eIF4H FP inh, PABP FP inh)
O=C(COC(=O)c1ccc(Cl)nc1)Nc1cc(S(=O)(=O)N2CCOCC2)ccc1Cl	none (no result: PHOSPHO1 inh, eIF4H FP inh, PABP FP inh)
CCOC(=O)CN1NC2(CCCCC2)NC1=S	PHOSPHO1 inh 100.3
CN(C)c1ccc(/C=C2\c3ccccc3C(=O)N2c2ccccc2)cn1	none (no result: PHOSPHO1 inh, eIF4H FP inh, PABP FP inh)
O=C(O)c1cc(C(=O)O)cc(-c2ccc(/C=c3/sc4nc5ccccc5n4c3=O)o2)c1	eIF4H FP inh 56 (no result: MLLE-PAM2 inh)
CS(=O)(=O)Nc1cccc(NC(=O)C2Cc3c(-c4ccccc4)ccnc3O2)c1 (centres undefined)	none (no result: PHOSPHO1 inh, eIF4H FP inh, CRFBP-R2 block, PABP FP inh)
CCN(CC)C(=O)CSc1nnc2nnc3cc(C)ccc3n12	MLLE-PAM2 inh 40, eIF4H FP inh inconclusive, PABP FP inh inconclusive
Cc1cc(C)cc(-c2nnc(SCC(=O)c3ccc4c(c3)OCCO4)o2)c1	none
CN(C(=O)CSc1nnc(-c2cccnc2)n1-c1ccccc1F)C1CCS(=O)(=O)C1 (centres undefined)	eIF4H FP inh 39, PABP FP inh 59
Cc1csc(=NC(=O)c2ccccc2)n1Cc1ccco1	none
CN(C)c1ccnc2sc(C(N)=O)c(N)c12	PHOSPHO1 inh 60.8
Brc1cccc(C2CC(c3ccccc3)n3nnnc3N2)c1 (centres undefined)	CRFBP-R2 block 54.8
COC(=O)c1ccc(CSc2ccc3nnc(-c4ccc(F)cc4)n3n2)o1	none
CC(C)(C)NC(=S)NNC(=O)[C@H]1C[C@@H]1c1ccccc1	none
N=C1CCCN1CC(=O)c1ccc(Br)cc1	none
CC(=O)c1cccc(NC(=S)NC(=O)c2ccc(Br)cc2)c1	MLLE-PAM2 inh 41
Cc1onc(-c2c(F)cccc2Cl)c1C(=O)NC1CC1	none
Cc1nnc(SCC(=O)N(C)c2c(N)n(Cc3ccccc3)c(=O)[nH]c2=O)n1Cc1ccccc1	CRFBP-R2 block 81
Cc1ccc(N2C(=O)CC(SCC(=O)Nc3ccc(S(N)(=O)=O)cc3)C2=O)cc1 (centres undefined)	MLLE-PAM2 inh 42.4
S=c1[nH]nc(-c2ccncc2)n1/N=C/c1cn(-c2ccccc2)nc1-c1ccccc1	PHOSPHO1 inh 90.4
Cc1cccc(C)c1NC(=O)CN1C(=O)S/C(=C\c2cccn2-c2cccc(C(=O)O)c2)C1=O	eIF4H FP inh 80, PABP FP inh 36
CC1(C)Cc2c(sc3ncn4c(=S)[nH]nc4c23)CO1	PHOSPHO1 inh 68
O=S(=O)(Nc1ccc(Cc2ccncc2)cc1)c1cccs1	none
CCOc1ccccc1NC(=O)CSc1nnc(-c2ccncc2)o1	none (no result: PHOSPHO1 inh, eIF4H FP inh, PABP FP inh)
Cc1ccn2c(Cc3ccccc3)c(-c3ccc(F)cc3)nc2c1	none (no result: PHOSPHO1 inh, eIF4H FP inh, PABP FP inh)
CCOc1ccc(C(=O)N/N=C/c2ccc(-c3ccc(S(=O)(=O)Nc4ncccn4)cc3)o2)cc1	eIF4H FP inh 69, PABP FP inh 32
CC(=O)OC1CC2(C)C(CCC2(O)C(C)=O)C2CCC3C(Cl)C(=O)CCC3(C)C12 (centres undefined)	none (no result: PHOSPHO1 inh, eIF4H FP inh, PABP FP inh)
Cc1ccc(/C=N/c2sc3c(c2C(N)=O)CCCC3)o1	eIF4H FP inh 74
COc1ccc2cc3c(N)c(C(=O)NCc4ccco4)sc3nc2c1	eIF4H FP inh inconclusive
CC(C)(CSc1ncccn1)NS(=O)(=O)c1ccccc1	CRFBP-R2 block 65.9
O=C(Oc1c(CN2CCOCC2)cc(Cl)c2cccnc12)c1ccccc1F	eIF4H FP inh inconclusive, PABP FP inh 68
Cc1ccc(C2C3CN(C(C)C)CC=C3C(C#N)=C(N)C2(C#N)C#N)cc1 (centres undefined)	eIF4H FP inh inconclusive, PABP FP inh inconclusive
CN1C(=O)N(C)c2ccc(Br)c3cccc1c23	none
COc1ccccc1NC(=S)NNC(=O)c1nn(C)cc1Cl	PHOSPHO1 inh 72
CC1(C(=O)NS(=O)(=O)c2cccc(F)c2)CCN1C(=O)CC1CCCCC1 (centres undefined)	none (no result: PHOSPHO1 inh, eIF4H FP inh, CRFBP-R2 block, PABP FP inh)
CCN(CC)c1ccc(NC(=O)c2ccccc2F)cc1	PHOSPHO1 inh 62.5
CC(=O)Nc1ccc(S(=O)(=O)c2ccc(N)cc2)cc1	none
COc1cccc(CN2CCN(c3cccc(C(F)(F)F)c3)CC2)c1OC	CRFBP-R2 block 54
CC(C)OC(=O)n1c(=S)oc2ccccc21	none
N#CCCN(Cc1ccccc1)C(C(=O)NC1CCCCC1)c1cc2ccccc2o1 (centres undefined)	none (no result: PHOSPHO1 inh, eIF4H FP inh, CRFBP-R2 block, PABP FP inh)
CC(=O)Nc1cccc(NC(=O)CSc2ncc(-c3ccc(Cl)cc3)n2Cc2ccco2)c1	none
Cc1nc2cc(NC(=O)C3COc4ccccc4O3)ccc2s1 (centres undefined)	PABP FP inh 55
Cc1ccc(NC(=O)CN2C(=O)S/C(=C\c3cccn3-c3cccc(C(=O)O)c3)C2=O)c(C)c1	PHOSPHO1 inh 102, eIF4H FP inh 91, PABP FP inh 41
C[C@@H]1CN([C@@H](C)CO)C(=O)CCCn2nncc2CO[C@@H]1CN(C)S(=O)(=O)c1cccc(F)c1	none (no result: PHOSPHO1 inh, eIF4H FP inh, PABP FP inh)
CCOc1ccc(NCc2cc3cc(OC)ccc3[nH]c2=O)cc1	eIF4H FP inh 35, PABP FP inh 57
NC(CSC(c1ccccc1)(c1ccccc1)c1cccc2ccccc12)C(=O)O (centres undefined)	none (no result: PHOSPHO1 inh, eIF4H FP inh, PABP FP inh)
COc1cccc(C2=CC(c3ccc(N(C)C)cc3)n3nnnc3N2)c1 (centres undefined)	PHOSPHO1 inh 63
COc1ccc(CNC(=O)Nc2nc(C(N)Cc3ccc(C(F)(F)F)cc3)cs2)cc1 (centres undefined)	none (no result: PHOSPHO1 inh, eIF4H FP inh, CRFBP-R2 block, PABP FP inh)
CCOc1ccc(NC(=O)Nc2cc(C(C)C)c(O)cc2C)cc1	none
COC(=O)c1ccc2nc(C3CCCCC3)c(Cc3ccc(C)cc3)n2c1	none (no result: PHOSPHO1 inh, eIF4H FP inh, CRFBP-R2 block, PABP FP inh)
CCCCCCN1C[C@H](O)[C@@H](n2cc(-c3ccc(F)cc3)nn2)C[C@@H]1c1ccc(C)cc1	none (no result: PHOSPHO1 inh, eIF4H FP inh, PABP FP inh)
CC1(C(=O)NS(=O)(=O)c2ccccc2OC(F)(F)F)CCN1C(=O)Cc1ccccc1 (centres undefined)	none (no result: PHOSPHO1 inh, eIF4H FP inh, CRFBP-R2 block, PABP FP inh)
CCOc1ccc(/C=N/n2cc(-c3ccccc3)[nH]c2=S)cc1	none
Oc1ccc(N=Cc2ccc(O)c(O)c2)cc1	eIF4H FP inh 106, PABP FP inh 56
O=C(CSc1c2c(nc3ccccc13)CCCC2)NCc1ccco1	none
